Measured values from PubChem BioAssay AID1345085 (National Center for Advancing Translational Sciences (NCATS), 2018).
Records with an inconclusive call do not appear. A number with no mark means an inactive call. Activity calls are given as the source filed them. The call rests on the fitted dose curve; in most records, active means well fitted cell-killing curve with a large enough effect; inconclusive means small, poorly fitted or top-dose-only effect, or effect the other way; inactive means no such curve, though single readings can be large or run the other way.

System: Hek293T
Test: Confirmatory qHTS for gynecologic anti-cancer compounds from libraries of approved drugs and bioactive compounds; further: nearly all actives have a fitted effect of over 55% in size
Details: gynecologic cancer cell panel viability, ATPlite luminescence, 48 h; series mostly up to 57.6 µM; activity change, negative = viability loss: at the top concentration
In short: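 Cells (1,000/well) plated 16 h, then exposed 48 h at 37 °C to 11 concentrations (1:3) from 57.5 uM to 0.977 nM. Viability by ATPlite luminescence after 15 min; IC50 derived, with HEK 293T used for selectivity index.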
On the % scale 0 is the no-effect control and ±100 the full control effect; potency means the concentration at half of the fitted maximal effect.

Row | SMILES | activity change, negative = viability loss | Potency
1 | Cn1c(=O)c(-c2c(Cl)cccc2Cl)cc2cnc(Nc3cccc(C(=O)O)c3)nc21 | 0.231% | 
2 | CN(NC(=O)CC(=O)NN(C)C(=S)c1ccccc1)C(=S)c1ccccc1 |  | 0.0611 µM (active)
3 | Cc1ccc(C(N)=O)cc1Nc1nccc(-c2cn(C(C)C)c3cnccc23)n1 |  | 13.7 µM (active)
4 | CN(c1nccc(=O)[nH]1)C1CCN(c2nc3ccccc3n2Cc2ccc(F)cc2)CC1 | -18.3% | 
5 | CN(C)CC/C=C1\c2ccccc2COc2ccccc21 | -37.8% | 
6 | CC[C@@]1(O)C(=O)OCc2c1cc1n(c2=O)Cc2cc3c(CN(C)C)c(O)ccc3nc2-1 |  | 3.43 µM (active)
7 | CC[C@H](CC#N)OC(=O)N[C@@H](C)c1cccc(NC(=O)Nc2ccc(-c3cnco3)c(OC)c2)c1 |  | 0.0769 µM (active)
8 | CCS(=O)(=O)N1CCN(c2ccc(Nc3ncc(C(N)=O)c(NC4CC4)n3)cc2)CC1 |  | 17.2 µM (active)
9 | CCN(CC)CCNC(=O)c1c(C)[nH]c(/C=C2\C(=O)Nc3ccc(F)cc32)c1C |  | 31.6 µM (active)
10 | COc1ccc(-c2nc3ccc(C4=NNC(=O)CC4C)cc3[nH]2)cc1 (centres undefined) |  | 2.17 µM (active)
11 | CC(=O)c1cnc2ccc(-c3cc(Cl)c(O)c(Cl)c3)nc2c1NC1CCC(CN(C)C)CC1 (centres undefined) |  | 0.0352 µM (active)
12 | CNC(=O)c1nn(C)c2c1C(C)(C)Cc1cnc(Nc3ccc(N4CCN(C)CC4)cc3)nc1-2 |  | 4.32 µM (active)
13 | Nc1ccc(C(=O)Nc2cccc(-c3nc(N4CCOCC4)c4oc5ncccc5c4n3)c2)cn1 | -21.6% | 
14 | CC(C)(C(=O)NCC(F)(F)C(F)(F)F)C(=O)NC1C(=O)Nc2ccccc2-c2ccccc21 (centres undefined) | -13.8% | 
15 | COc1cc2c(c(OC)c1OC)-c1ccc(OC)c(=O)cc1[C@@H](NC(C)=O)CC2 | -14.6% [at 486 µM] | 
16 | CN1CCN(c2cccc(Nc3nc4c(-c5ccc(S(C)(=O)=O)cc5)cccn4n3)c2)CC1 | -4.33% | 
17 | Cc1ccn(-c2ccc(-c3ncco3)cc2)c(=O)c1-c1ccc2nc(N)ncc2c1 | 0.323% | 

Row | SMILES | activity change, negative = viability loss | Potency
18 | CCc1cccc(CC)c1NC(=O)N1Cc2[nH]nc(NC(=O)c3ccc(N4CCN(C)CC4)cc3)c2C1 | -17.5% | 
19 | COc1cc2c(NC3CCN(C(C)C)CC3)nc(C3CCCCC3)nc2cc1OCCCN1CCCC1 |  | 9.68 µM (active)
20 | O=C(/C=C/c1cccc(S(=O)(=O)Nc2ccccc2)c1)NO |  | 1.88 µM (active)
21 | Nc1ccc(-c2ccc3ncc4ccc(=O)n(-c5cccc(C(F)(F)F)c5)c4c3c2)cn1 |  | 0.0544 µM (active)
22 | Cc1ccc(C(=O)Nc2ccc(CN3CCN(C)CC3)c(C(F)(F)F)c2)cc1C#Cc1cnc2cccnn12 |  | 17.2 µM (active)
23 | O=c1[nH]c(=O)n([C@H]2C[C@H](O)[C@@H](CO)O2)cc1F |  | 1.37 µM (active)
24 | O=C(O)c1ccc(Nc2ncc3c(n2)-c2ccc(Cl)cc2C(c2c(F)cccc2F)=NC3)cc1 | 11.7% | 
25 | NC(=O)c1cnc(-c2ccc(C3(N)CCC3)cc2)c(-c2ccccc2)c1 |  | 21.7 µM (active)
26 | Cc1cc(C2CCCCC2)n(O)c(=O)c1 |  | 11.1 µM (active)
27 | Cc1ccc(C(=O)N(CCCN)C(c2nc3cc(Cl)ccc3c(=O)n2Cc2ccccc2)C(C)C)cc1 (centres undefined) |  | 0.0061 µM (active)
28 | COc1cccc2c1C(=O)c1c(O)c3c(c(O)c1C2=O)C[C@@](O)(C(=O)CO)C[C@@H]3O[C@H]1C[C@H](N)[C@H](O[C@@H]2CCCCO2)[C@H](C)O1 |  | 10.9 µM (active)
29 | Cc1ccc(C(=O)Nc2cccc(C(F)(F)F)c2)cc1-c1ccc2nc(NCCN3CCOCC3)ncc2c1 |  | 19.3 µM (active)
30 | COc1cc2c(cc1-c1c(C)noc1C)ncc1[nH]c(=O)n(C(C)c3ccccn3)c12 (centres undefined) | 13.3% | 
31 | COc1cccc2c1C(=O)c1c(O)c3c(c(O)c1C2=O)C[C@@](O)(C(=O)CO)C[C@@H]3O[C@H]1C[C@H](N)[C@H](O)[C@H](C)O1 |  | 3.85 µM (active)
32 | COc1ccc2c(c1)c(CC(=O)O)c(C)n2C(=O)c1ccc(Cl)cc1 | -25.1% | 
33 | COc1cc(N2CCC(N3CCN(C)CC3)CC2)ccc1Nc1ncnc(Nc2ccccc2S(=O)(=O)C(C)C)n1 |  | 21.7 µM (active)
34 | C[C@@H](Oc1cc(-c2cnn(C3CCNCC3)c2)cnc1N)c1c(Cl)ccc(F)c1Cl |  | 21.7 µM (active)
